34 compounds from PubChem BioAssay AID485284 (NMMLSC, 2010) can be followed below.

Entries with a potency or affinity are not part of this list.

The assay can be described thus: loss of vesicle association with mouse CD8+ T cells – mouse 2C CD8+ T cells, flow cytometry, dose response (AID 485284).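 Further: drosophila derived vesicles carrying Ld MHC with QL9 peptide plus B7-1 and ICAM-1; vesicle binding seen as anti-B7-1 PE fluorescence on CD8 gated cells.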 The conditions noted are these: 2C mouse CD8+ T cell-exosome binding; at 45 µM (top of the series).
On to `CCOC(=O)CSc1nnnn1-c1cc(OC)c(Cl)cc1OC`, for which the binding remaining, % of control came to 136%.

With `Cc1c(NS(=O)(=O)CC23CCC(CC2=O)C3(C)C)c(=O)n(-c2ccccc2)n1C` (centres undefined), the binding remaining, % of control was 21%. To `CCN(CC)C(=O)N1CCN(S(=O)(=O)c2ccc(C)cc2)CC1` belongs 112%; to `CCOc1ccc(NC(=O)CN(C)C(=O)c2ccc(N3CCOCC3)c([N+](=O)[O-])c2)cc1OCC`, 134%; to `CCOC(=O)c1sc(NC(=O)C2CC(=O)N(c3ccccc3OC)C2)nc1C` (centres undefined), 141%.

For the compound `CCOC(=O)C1CCN(C(=O)c2ccc(NC(=O)C3CCCO3)cc2)CC1` (centres undefined), the binding remaining, % of control amounted to 218%. On to `CCOC(=O)c1cc2occc2n1CC(=O)NC1CCC(C)CC1` (centres undefined), for which the binding remaining, % of control was found to be 77%. For the compound `CCN1CCN(c2ccc(S(=O)(=O)N3CCOCC3)cc2NC(=O)/C=C/c2ccc(C)cc2)CC1`, the binding remaining, % of control turned out to be 98.1%. To `CC1CCN(S(=O)(=O)c2csc(C(=O)Nc3ccccc3)c2)CC1` belongs 61.2%. To `COc1ccccc1NS(=O)(=O)c1ccc(C)c(NC(=O)c2ccc(S(=O)(=O)N3CCCCCC3)cc2)c1` belongs 134%.

Regarding `CCCCCCCCn1c2c(c(=N)c3c1CCC3)CCCC2`, the binding remaining, % of control was determined as 36.6%. The figure for `Cn1c(CNC(=O)CNC(=O)c2ccc(F)cc2)cc(=O)n(C)c1=O` is 99.6%.

Regarding `CCOC(=O)C1CCCN(c2cc(=O)n(-c3ccccc3Cl)c(=O)[nH]2)C1` (centres undefined), the binding remaining, % of control was 87.9%. Regarding `CC1CCC(NC(=O)CN2C(=O)NC3(CCCCCC3)C2=O)CC1` (centres undefined), the binding remaining, % of control came out at 101%. The figure for `COc1ccc(NC(=O)COC(=O)c2cc(Cl)ccc2O)cc1S(=O)(=O)N1CCCCC1` is 75.3%; for `Cc1ccc(S(=O)(=O)Nc2c3ccccc3nc(=O)n2-c2ccccc2)cc1` it is 71.8%; for `CSCCC(NC(=O)c1ccc(=O)n(C)n1)c1nc2ccccc2[nH]1` (centres undefined) it is 149%. The figure for `CCCCn1c(N)c(N(CCOC)C(=O)C2CC(=O)N(c3ccc(CC)cc3)C2)c(=O)[nH]c1=O` (centres undefined) is 17.2%; for `O=C(Cc1ccc(S(=O)(=O)N2CCOCC2)s1)Nc1ccc(S(=O)(=O)N2CCCCC2)cc1` it is 72.7%.

Consider `CCN(Cc1ccccc1)C(=O)c1ccc(C)c(S(=O)(=O)N2CCCCC2)c1`, for which the binding remaining, % of control turned out to be 92.8%. To `Cc1noc(C)c1C(=O)OC(C)C(=O)N1CCc2ccccc21` (centres undefined) belongs 96.2%; to `CN1CCN(S(=O)(=O)c2cccc(C(=O)Nc3cc(C(F)(F)F)ccc3N3CCCCC3)c2)CC1`, 51.4%; to `Cc1ccc(S(=O)(=O)N2CCN(S(=O)(=O)N(C)C)CC2)c(C)c1`, 32.6%. The figure for `O=C(NNC(=S)NC(=O)c1ccco1)c1ccc(F)cc1` is 159%. The figure for `Cc1cc(F)ccc1S(=O)(=O)N1CCCOC1CNC(=O)C(=O)NC1CCCC1` (centres undefined) is 67.8%. As to `CCOC(=O)N1CCN(Cc2nc(-c3ccc(C)cc3)no2)CC1`, the binding remaining, % of control stood at 78.4%. The figure for `COc1ccc(N2C(=O)CC(Sc3ncn[nH]3)C2=O)c(OC)c1` (centres undefined) is 135%; for `CC1CCCN(CC(=O)NC(=O)NC2CCCCC2)C1` (centres undefined) it is 109%. The figure for `O=C(COc1ccccc1)Nc1cc(S(=O)(=O)N2CCOCC2)ccc1N1CCCC1` is 128%; for `Cc1c(C(=O)NCCSCc2c(F)cccc2Cl)cnn1-c1ccc(Cl)cc1` it is 144%; for `COc1ccc(-c2cc(CNS(=O)(=O)c3ccc(NC(C)=O)cc3)on2)cc1` it is 101%. The figure for `Cc1ccc2oc(=O)c(/C=C(\O)c3sc(C)nc3C)nc2c1` is 119%; for `COc1ccc(C(=O)NNC(=O)CSc2nnnn2C)cc1` it is 181%; for `CCSc1nnc(NC(=O)c2ccc(F)c(S(=O)(=O)N3CCOCC3)c2)s1` it is 127%.
